# Test results: ChEMBL document CHEMBL3988442, “University of Dundee, Small-Polar-MMV Screening Library” (2021)
# In all, about 69,000 compounds went through this assay and about 1,000 (1.4%) showed an effect of 50% or more. For the sample, strong results were picked, then their nearest neighbours and some compounds at random.
# Test system: Leishmania donovani
# Test: Leishmania intramacrophage assay
# Assay type: functional, organism-based
# Design: scale not given: in the data most compounds retested in dose-response had high values
smiles,measurement,setting,value
Cc1cccc(CN2CC[C@H]3O[C@H](C(=O)Nc4cnccn4)CC[C@H]32)n1.O=C(O)C(F)(F)F.O=C(O)C(F)(F)F,Percent Effect,"30.3 µM, […]",32.33%
CC(C)CN1CC(O)CN(S(=O)(=O)c2ccccc2)CC1=O (stereo not drawn),Percent Effect,"30.3 µM, […]",-1.941%
CN(Cc1ccncc1)C(=O)NCc1nnc2n1CCCCC2,Percent Effect,30 µM,-1.906%
COCCn1cc(NCc2cn(C)nc2-c2ccncc2)cn1,Percent Effect,"30.3 µM, […]",4.13%
O=C(O)C(F)(F)F.OCCN1CCOC2(CCCN(c3cccc(F)c3)C2)C1 (stereo not drawn),Percent Effect,"30 µM, 30.03 µM",37.14%
Cc1ccc(C2CSCCN2C(=O)c2cccs2)o1 (stereo not drawn),Percent Effect,"30.3 µM, […]",15.58%
CCN1CC2(CCC1=O)CCN(C(=O)c1cn3cccnc3n1)CC2,Percent Effect,"30.3 µM, […]",50.01%
CN1CC2(CCN(C(=O)c3cn4cccnc4n3)CC2)CC1=O,Percent Effect,"30.3 µM, […]",-9.039%
CC(C)CN1CC2(CCN(C(=O)c3cn4cccnc4n3)CC2)CC1=O,Percent Effect,"30.3 µM, […]",-23.89%
CCOCc1cnc2n1CCN(C(=O)Cc1cccs1)C2C (stereo not drawn),Percent Effect,"30.3 µM, […]",53.58%
CC1c2ncc(Cn3cncn3)n2CCN1C(=O)Cc1cccs1 (stereo not drawn),Percent Effect,"30.3 µM, […]",31.82%
CCOCc1cnc2n1CCN(C(=O)Cc1ccco1)C2C (stereo not drawn),Percent Effect,"30.3 µM, […]",17.38%
Cl.c1cnc(Nc2cncc(C3CCCN3)n2)cn1 (stereo not drawn),Percent Effect,"30.3 µM, […]",5.876%
Cc1cnc(N2CCC3(CC2)CC(NC(=O)N(C)C)CO3)nc1 (stereo not drawn),Percent Effect,"30.3 µM, […]",5.267%
O=C(NCCN1CCCC1)c1cc2c(s1)CCN2c1ncccn1,Percent Effect,"30.3 µM, […]",35.65%
CCCNC(=O)c1cc2c(s1)CCN2c1ncccn1,Percent Effect,"30.3 µM, […]",24.35%
O=C(NCC1CC1)c1cc2c(s1)CCN2c1ncccn1,Percent Effect,"30.3 µM, […]",54.07%
COc1ccc(CCN2C(=O)O[C@@H]3CN(C4CCSCC4)C[C@@H]32)cc1,Percent Effect,"30.3 µM, […]",4.59%
COc1cccn(C(C)C(=O)NC2CCCC2)c1=O (stereo not drawn),Percent Effect,"30.3 µM, […]",28.93%
COc1cc(CN2CCCC2c2cccc(F)c2)cc(OC)c1OC (stereo not drawn),Percent Effect,"30.3 µM, […]",4.07%
COc1ccc(CN2CCCC2c2cccc(F)c2)c(OC)c1OC (stereo not drawn),Percent Effect,"30.3 µM, […]",53.41%
COc1cccc(CN2CCCC2c2cccc(F)c2)c1OC (stereo not drawn),Percent Effect,"30.3 µM, […]",48.24%
O=C1CC(NCc2ccncc2)CN1CCc1cccc(Cl)c1 (stereo not drawn),Percent Effect,"30.3 µM, […]",37.94%
Clc1cc(Cl)cc(CN2CCC(NCc3cc[nH]n3)CC2)c1,Percent Effect,"30.3 µM, […]",71.72%
Cc1nc[nH]c1CNC1CC(=O)N(CCc2cccc(Cl)c2)C1 (stereo not drawn),Percent Effect,"30.3 µM, […]",-19.6%
COc1cc(OC)cc(N2CCC(NCc3cc[nH]n3)C2)c1 (stereo not drawn),Percent Effect,"30.3 µM, […]",11.55%
Cc1cccc(OC2CCN(Cc3ncc[nH]3)CC2)c1,Percent Effect,"30.3 µM, […]",-10.49%
CN1CCN(Cc2cccc(NCc3ncc[nH]3)c2)CC1,Percent Effect,"30.3 µM, […]",3.083%
Brc1ccc(CN2CCC(NCc3ncc[nH]3)CC2)cc1,Percent Effect,"30.3 µM, […]",85.49%
Clc1cc(Cl)cc(CN2CCC(NCc3ncc[nH]3)CC2)c1,Percent Effect,"30.3 µM, […]",84.31%
Clc1cccc(N2CCC(NCc3cc[nH]n3)C2)c1 (stereo not drawn),Percent Effect,"30.3 µM, […]",14.09%
COc1ccc(CCN2CC(NCc3ncc[nH]3)CC2=O)cc1 (stereo not drawn),Percent Effect,"30.3 µM, […]",17.72%
Clc1cccc(N2CCC(NCc3ncc[nH]3)C2)c1 (stereo not drawn),Percent Effect,"30.3 µM, […]",26.13%
O=C1CC(NCc2ncc[nH]2)CN1CCc1cccc(Cl)c1 (stereo not drawn),Percent Effect,"30.3 µM, […]",87.49%
O=c1cnc2ccccc2n1CCCn1cccn1,Percent Effect,"30.3 µM, […]",-23.4%
Cc1cc(O)c(OCC(=O)/N=c2\[nH]cc(C)s2)cn1,Percent Effect,"30 µM, 30.03 µM",13.79%
CC(=O)Nc1nc(C(=O)N2CCCC2c2noc(C3CC3)n2)cs1 (stereo not drawn),Percent Effect,"30.3 µM, […]",0.7706%
CN1CC(c2ccccc2)CC12CCN(C(=O)c1cccnc1)CC2 (stereo not drawn),Percent Effect,"30.3 µM, […]",13.25%
CC(C)n1ccnc1C1CCN(C(=O)C2COc3ccccc3O2)CC1 (stereo not drawn),Percent Effect,"30 µM, 30.03 µM",-2.599%
Cc1cc(C)nc(NCCC(=O)Nc2ccc(Cn3cncn3)cc2)n1,Percent Effect,"30.3 µM, […]",18.2%
COc1cc(N2CC[C@@H]3O[C@@H](c4ccncn4)C[C@H]3C2)ncn1,Percent Effect,"30.3 µM, […]",101.1%
COc1cc(N2CC[C@@H]3O[C@@H](c4ccnc(C)n4)C[C@H]3C2)ncn1,Percent Effect,"30.3 µM, […]",16.01%
Cc1ccc(N2CC[C@@H]3O[C@@H](c4ccncn4)C[C@H]3C2)nn1,Percent Effect,"30.3 µM, […]",12.48%
CC(=O)Nc1ncc(S(=O)(=O)Nc2ccccc2)s1,Percent Effect,"30.3 µM, […]",-54.24%
CCc1nnc(CNC2CCCN(Cc3noc(C4CC4)n3)C2)o1 (stereo not drawn),Percent Effect,30 µM,-1.291%
O=c1[nH]cnc2c1CCN(S(=O)(=O)c1ccc(OC(F)(F)F)cc1)C2,Percent Effect,"30.3 µM, […]",24.26%
CCOCCOc1ccc(S(=O)(=O)N2CCc3c(nc[nH]c3=O)C2)cc1,Percent Effect,"30.3 µM, […]",59.04%
O=c1[nH]cnc2c1CCN(S(=O)(=O)c1ccc(Cl)cc1)C2,Percent Effect,"30.3 µM, […]",10.57%
